This is a sample that favours compounds with a hit; in the whole collection about 2.6% have one here.
Peg3 promoter: Peg3 promoter activity inhibition; HeLa PEG-Prom luciferase reporter, luminescence, overnight; inhibition, % at 20 µM; actives 1.7% (n = 360,000); AID 588405;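 active = inhibition of at least 50% at 20 µM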
CF NFkB inh: blocks PAF-induced NF-kB reporter in cystic fibrosis cells | KKLEB NF-kB-GFP reporter, GFP fluorescence overnight | actives 0.86% (n = 360,000) | inhibition, % at 5 µM;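 active = at least 50% inhibition at 5 µM, scaled per plate between neutral and stimulator controls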;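 note: PAF is a Pseudomonas aeruginosa culture filtrate used as stimulus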
HIF-2a inh: HIF-2a inhibition | 786-0 RCC cells HIF-2a reporter, luciferase luminescence, overnight | inhibition, % at 18.8 µM | actives 0.72% (n = 360,000);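 active = inhibition of the luminescence signal of 40% or more relative to plate controls, in a single-dose primary screen at 18.75 µM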
KKLEB tox: counter-screen for CF NF-kB inhibitors: cytotoxicity | AID 602141 | KKLEB CF airway cells viability, ATPlite luminescence, overnight; hits give low values; cells stimulated with P. aeruginosa culture filtrate | actives 0.36% (n = 360,000) | activity change (cytotoxicity), % at 5 µM;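 active = corrected activity change at or below -50% at 5 µM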
Shn3 3UTR inh: inhibitors of Schnurri-3 3'UTR reporter in osteoblasts. Clone20 osteoblast Shn3 3'UTR firefly luciferase, 24 h. inhibition, % at 12.5 µM. actives 0.52% (n = 360,000). AID 588674;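 active = mean inhibition of at least 75% with every replicate also reaching 75%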
Large screens that a line does not name were inactive.

COc1ccc(-c2cc(=O)oc3c(C)c(O)c(CN(C)C)cc23)cc1	CF NFkB inh 55
COc1cc(NC(=O)c2ccc(F)cc2)c(OC)cc1Cl	none
CCN(CC)CCNC(=O)c1c(C)n(-c2ccccc2)c2cc(Br)c(OC)cc12	Peg3 promoter 65
COc1ccc(C(=O)C(CCC(CNC(C)(C)C)C(=O)c2ccc(OC)cc2)CNC(C)(C)C)cc1 (stereo not drawn)	Peg3 promoter 104.7, HIF-2a inh 45.0
O=C(CSc1ncnc2c1nnn2Cc1ccccc1)NC1CCCC1	none
CC[n+]1c(C)sc2c(C)cc(C)cc21	none
CCCCCc1cc(=O)oc2c(C(CCN3CCCC(C)C3)c3ccc(OC)cc3)c(OC)cc(OC)c12 (stereo not drawn)	Peg3 promoter 96
COc1ccc(C(=O)NCC(c2cccs2)N2CCc3ccccc32)cc1OC (stereo not drawn)	none
Cc1ccc(C)c(C(=O)COC(=O)c2cc([N+](=O)[O-])ccc2NCCO)c1	none
CC/C(=N/Nc1ccccc1)c1cnnc(-c2ccccc2)n1	KKLEB tox -51
CCOc1ccc(CNC(=O)c2cc3oc4ccccc4c3n2C)cc1	none
COc1ccccc1OCC(=O)NCCSCc1ccc(Cl)cc1	Peg3 promoter 77
Cc1cc(C)c(NC(=O)CSc2nc(=O)n(CCN3CCOCC3)c3c2CCC3)c(C)c1	none
COc1cccc(-c2sc3ccccc3c2-c2ccc(OCCN3CCCCC3)cc2)c1	Peg3 promoter 84
CC(C)(C)c1ccc(C(=O)NC(=S)NNC(=O)c2cccs2)cc1	CF NFkB inh 58
COc1ccccc1N(CC(=O)NCCSCc1ccccc1)S(C)(=O)=O	none
Cc1cc(C(=O)COc2cccnc2[N+](=O)[O-])c(C)n1Cc1ccco1	none
O=C(NCCc1ccccc1)C1CC(=O)N(C2CCCC2)C1 (stereo not drawn)	none
CC1CC2OC(=O)C3(C)CCCC(C)(C23)C1(O)CCc1ccoc1 (stereo not drawn)	none
COc1cc(NC(=O)c2ccc(-c3cccc([N+](=O)[O-])c3)o2)ccc1NC(=O)C(C)C	Peg3 promoter 78
C/C(=N\Nc1ccc2nncn2n1)c1ccco1	none
Cc1cc(C(=O)COC(=O)c2ccc[nH]c2=O)c(C)n1-c1ccccc1	HIF-2a inh 44
O=c1cc(-c2cccc(F)c2)oc2ccccc12	none
COc1ccc(C2CC(c3ccc4ccccc4c3)=NN2C(=O)CNC2CCCCC2)cc1 (stereo not drawn)	Peg3 promoter 90
OCCN1CCN(C2Cc3cc(Cl)ccc3Sc3ccc(Cl)cc32)CC1 (stereo not drawn) (tested in a mixture with another compound)	Peg3 promoter 65
COc1cc([C@@H]2C[C@H]3CN(c4ccccc4)C(=O)[C@]34CCCN24)cc(OC)c1OC	Peg3 promoter 86.9
Cc1cccc(NC(=O)c2nc[nH]c2C(=O)NC2CCN(C(=O)OC(C)(C)C)CC2)c1	Peg3 promoter 61
Cc1ccc(S(=O)(=O)N2CCOCC2)cc1NC(=O)CN1CCN(C)CC1	none
O=C1CSC(=S)N1c1cccnc1	none
COc1ccc(CNCCc2ccc(Cl)cc2)cc1OCc1ccccc1	Peg3 promoter 78
O=C(N=Nc1c(O)[nH]c2ccc(Br)cc12)c1cc(-c2cccc3ccccc23)n[nH]1	Peg3 promoter 55
O=Nc1ccc(O)c2ncccc12	Peg3 promoter 76, CF NFkB inh 72, KKLEB tox -51, Shn3 3UTR inh 86
CCCCNS(=O)(=O)c1ccc(S(=O)(=O)NCc2ccncc2)cc1	Shn3 3UTR inh 86
Cn1c2ccccc2c(=O)c2ccc(C#CC3(N)CCCCC3)cc21	Peg3 promoter 52
NCc1ccccc1CS(=O)(=O)N1CCOCC1	none
COc1ccc(C(=O)Nc2ccccc2)cc1NC(=O)c1cccs1	none
O=C(/C=C1\NC2(CCCC2)Cc2ccccc21)C(=O)N/N=C/c1ccccc1O	CF NFkB inh 51, Shn3 3UTR inh 91
CC(=O)N1CCN(C(=O)c2ccc(Cl)c(S(=O)(=O)N3CCc4ccccc43)c2)CC1	none
CCCCn1c(N)c(N(CC)C(=O)c2cc(Br)ccc2Cl)c(=O)[nH]c1=O	none
CCn1c(/C=C/c2ccc(O)cc2)nc2ccccc2c1=O	none
CCCCCc1cc(=O)oc2c(C(CCN3CCCC3)c3ccc(N(C)C)cc3)c(OC)cc(OC)c12 (stereo not drawn)	Peg3 promoter 97
Cc1ccc(CC(=O)NCC(O)c2ccccc2)cc1 (stereo not drawn)	none

Assay outcomes as filed in PubChem.
